Our source for the outcome and AC50 values is PubChem BioAssay (EPA / NIEHS).

SMILES strings stand for the structures. Records with an inconclusive call do not appear. Calls of active or inactive are those of the source. The calls were made as follows: active = hit-call score of the fitted dose curve at least 0.9, where 1 is the maximum; inconclusive = response in the unintended direction; inactive = score below 0.9.

Test [1] addresses Neuropeptide Y receptor type 2 (Homo sapiens) (UniProt P49146). In words: NVS_GPCR_hNPY2: NovaScreen (NVS) G Protein-Coupled Receptor Assay for human Neuropeptide Receptor Y2 (NPY2) (AID 2283277). Put shortly:
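Chemicals were first tested in duplicate at 25 uM, then actives in singleton concentration series to 50 uM. Tracer binding to SK-N-MC-derived protein measured cell-free after 1 h via filter scintillation; signal loss relative to DMSO.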

Test [2] has as its target human Opioid Receptor Mu (Opiate Mu), OPRM1 (gene 4988) (UniProt P35372). In words: NVS_GPCR_hOpiate_mu: NovaScreen (NVS) G Protein-Coupled Receptor Assay for human Opioid Receptor Mu (Opiate Mu) (AID 2283290).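 Also: hits lower bound tracer signal versus DMSO meaning displacement of the ligand.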 Put shortly: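 Radioligand displacement binding on membranes from CHO cells expressing the receptor, 2.5 h after dosing, filter-based scintillation counting; loss of signal vs DMSO baseline. Screened in duplicate at 25 uM, actives then run in concentration series.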

Test [3] addresses human Opioid Receptor Delta 1 (Opiate D1), OPRD1 (gene 4985) (UniProt P41143). The experiment in a line: NVS_GPCR_hOpiate_D1: NovaScreen (NVS) G Protein-Coupled Receptor Assay for human Opioid Receptor Delta 1 (Opiate D1) (AID 2283280). The method in brief: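 Membrane preparations from CHO cells bearing the human receptor were incubated 1 h with test chemical, and bound radioligand was counted after filtration. Actives from 25 uM duplicate screening were retested in concentration-response.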

Test [4] addresses Muscarinic acetylcholine receptor M2 (Homo sapiens) (UniProt P08172). The experiment in a line: NVS_GPCR_hM2: NovaScreen (NVS) G Protein-Coupled Receptor Assay for human Muscarinic, M2 Receptor (AID 2283273). The method in brief:
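CHO-expressed human M2 receptor preparation, competitive displacement of a radioligand read by filter-based scintillation counting after 1 h. Single 25 uM duplicate screen, then concentration-response follow-up of actives; DMSO baseline.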

Test [5] has as its target mouse Cholecystokinin, CCK2 Receptor (CCKB), Cckbr (gene 12426) (UniProt P56481). The experiment in a line: NVS_GPCR_mCKKBCentral: NovaScreen (NVS) G Protein-Coupled Receptor Assay for mouse Cholecystokinin, CCK2 Receptor (CCKB) (AID 2283293). The method in brief:
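Mouse forebrain membrane preparation incubated 2 h with chemical and radioligand; bound radioactivity counted after filtration. Single-concentration duplicate screen at 25 uM, then concentration series to 50 uM max for hits, DMSO as baseline.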

Test [6] has as its target D(1A) dopamine receptor (Homo sapiens) (UniProt P21728). The experiment in a line: NVS_GPCR_hDRD1: NovaScreen (NVS) G Protein-Coupled Receptor Assay for human Dopamine Receptor D1 (DRD1) (AID 2283269). Put shortly:
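Radioligand displacement binding on membranes/protein extracted from HEK293 expressing human D1, cell-free; read 1 h after dosing by filter-based scintillation counting. Primary screen in duplicate at 25 uM, actives followed up in concentration series; signal loss versus DMSO baseline.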

Test [7] has as its target human Neurokinin, NK2 Receptor, TACR2 (gene 6865) (UniProt P21452). The experiment in a line: NVS_GPCR_hNK2: NovaScreen (NVS) G Protein-Coupled Receptor Assay for human Neurokinin, NK2 Receptor (AID 2283278).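 Also: actives reduce bound radioligand signal relative to DMSO baseline.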 The method in brief: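 Radioligand binding on membranes from CHO cells expressing receptor, filter-based scintillation read 4 h after dosing. Initial duplicate screen at 25 uM, actives in concentration series; loss of signal versus DMSO.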

In test [8] the target is Muscarinic acetylcholine receptor M1 (Homo sapiens) (UniProt P11229). The experiment in a line: NVS_GPCR_hM1: NovaScreen (NVS) G Protein-Coupled Receptor Assay for human Muscarinic, M1 Receptor (AID 2283270). Put shortly:
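Actives from a duplicate 25 uM single-point screen were retested in concentration series. Binding measured as displacement of a radioligand from CHO-derived receptor preparation, 1 h incubation, filtration and scintillation counting, analysed as signal loss against DMSO.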

Test [9] concerns the target human Orphanin, Opioid Related Nociceptin Receptor 1 (ORL1), OPRL1 (gene 4987) (UniProt P41146). The experiment in a line: NVS_GPCR_hORL1: NovaScreen (NVS) G Protein-Coupled Receptor Assay for human Orphanin, Opioid Related Nociceptin Receptor 1 (ORL1) (AID 2283283). The method in brief:
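Cell-free binding using HEK293-derived receptor protein: radioligand displacement measured by filter scintillation 1 hour after dosing. Primary testing at 25 uM in duplicate, followed by singleton concentration series up to 50 uM; DMSO served as negative control.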

Test [10] deals with human Purinergic Receptor P2Y, P2RY1 (gene 5028) (UniProt P47900). The experiment in a line: NVS_GPCR_hPY2: NovaScreen (NVS) G Protein-Coupled Receptor Assay for human Purinergic Receptor P2Y (AID 2283281). The method in brief:
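Filtration scintillation readout of radioligand displacement on U937 extract, measured 1 h post-dosing. Single 25 uM duplicate screen, then singleton concentration series to 50 uM for chemicals passing threshold; DMSO as baseline.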

Test [11] concerns guinea pig Atrionatriuretic Peptide Receptor A (ANPA), gene 100135578. The experiment in a line: NVS_GPCR_gANPA: NovaScreen (NVS) G Protein-Coupled Receptor Assay for guinea pig Atrionatriuretic Peptide Receptor A (ANPA) (AID 2283291). The method in brief:
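Displacement of specific radioligand from guinea pig cerebellum membranes was read by scintillation after 1 h. A duplicate single-point screen at 25 uM was followed by a concentration series up to 50 uM, analysed relative to DMSO.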

In test [12] the target is human Thromboxane A2 Receptor (TXA2), TBXA2R (gene 6915) (UniProt P21731). In words: NVS_GPCR_hTXA2: NovaScreen (NVS) G Protein-Coupled Receptor Assay for human Thromboxane A2 Receptor (TXA2) (AID 2283282).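 Also: actives reduce bound radioligand signal relative to DMSO baseline.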 Put shortly: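 Biochem binding, human platelets, cell-free; competitive radioligand displacement; 1 h; filter radiodetection. 25 uM duplicate primary, conc. series secondary; DMSO neg. ctrl.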
Sequence of human Thromboxane A2 Receptor (TXA2), TBXA2R (gene 6915) (P21731 whole entry, looked up): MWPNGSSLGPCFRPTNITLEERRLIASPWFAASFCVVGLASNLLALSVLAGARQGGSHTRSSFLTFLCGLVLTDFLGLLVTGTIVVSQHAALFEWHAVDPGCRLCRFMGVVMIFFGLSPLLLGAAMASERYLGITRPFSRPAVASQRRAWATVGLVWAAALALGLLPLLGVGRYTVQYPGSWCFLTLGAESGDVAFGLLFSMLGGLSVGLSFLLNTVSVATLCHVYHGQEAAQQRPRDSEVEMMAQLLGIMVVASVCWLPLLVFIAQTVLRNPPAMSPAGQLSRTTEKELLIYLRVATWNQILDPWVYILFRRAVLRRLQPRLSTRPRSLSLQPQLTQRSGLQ

Sequence of human Neurokinin, NK2 Receptor, TACR2 (gene 6865) (P21452 whole entry, looked up): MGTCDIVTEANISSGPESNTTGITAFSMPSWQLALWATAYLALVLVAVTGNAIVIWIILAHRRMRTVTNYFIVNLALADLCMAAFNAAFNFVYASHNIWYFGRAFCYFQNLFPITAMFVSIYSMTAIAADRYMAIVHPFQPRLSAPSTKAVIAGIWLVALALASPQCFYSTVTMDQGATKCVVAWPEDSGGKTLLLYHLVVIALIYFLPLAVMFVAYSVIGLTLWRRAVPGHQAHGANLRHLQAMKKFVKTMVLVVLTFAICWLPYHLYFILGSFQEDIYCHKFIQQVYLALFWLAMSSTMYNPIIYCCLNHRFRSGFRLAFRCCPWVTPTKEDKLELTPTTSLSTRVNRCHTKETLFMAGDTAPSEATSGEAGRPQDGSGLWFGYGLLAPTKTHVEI
Sequence of D(1A) dopamine receptor (Homo sapiens) (P21728 whole entry, looked up): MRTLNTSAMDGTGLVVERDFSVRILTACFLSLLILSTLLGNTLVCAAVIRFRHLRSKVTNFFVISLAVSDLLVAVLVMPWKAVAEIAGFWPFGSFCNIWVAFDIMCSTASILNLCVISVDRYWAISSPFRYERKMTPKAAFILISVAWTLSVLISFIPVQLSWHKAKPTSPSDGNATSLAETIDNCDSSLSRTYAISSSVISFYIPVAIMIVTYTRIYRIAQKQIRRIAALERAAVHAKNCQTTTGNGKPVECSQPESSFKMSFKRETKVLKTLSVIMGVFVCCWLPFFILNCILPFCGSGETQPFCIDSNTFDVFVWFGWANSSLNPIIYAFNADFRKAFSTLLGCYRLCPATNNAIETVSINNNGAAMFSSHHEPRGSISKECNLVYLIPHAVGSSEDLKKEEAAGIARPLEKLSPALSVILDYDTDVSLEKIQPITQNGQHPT
Sequence of human Opioid Receptor Mu (Opiate Mu), OPRM1 (gene 4988) (P35372 whole entry, looked up): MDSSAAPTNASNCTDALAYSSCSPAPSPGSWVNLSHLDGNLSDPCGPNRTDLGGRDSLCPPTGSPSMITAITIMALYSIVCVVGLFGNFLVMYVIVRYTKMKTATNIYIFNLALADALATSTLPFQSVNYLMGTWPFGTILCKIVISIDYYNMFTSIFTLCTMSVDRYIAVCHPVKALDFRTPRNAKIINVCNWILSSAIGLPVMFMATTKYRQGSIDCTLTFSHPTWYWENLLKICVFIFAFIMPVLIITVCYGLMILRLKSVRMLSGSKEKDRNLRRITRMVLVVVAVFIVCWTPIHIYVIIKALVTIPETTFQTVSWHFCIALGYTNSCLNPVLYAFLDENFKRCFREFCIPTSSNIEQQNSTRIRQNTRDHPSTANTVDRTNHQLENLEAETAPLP
Sequence of Muscarinic acetylcholine receptor M2 (Homo sapiens) (P08172 whole entry, looked up): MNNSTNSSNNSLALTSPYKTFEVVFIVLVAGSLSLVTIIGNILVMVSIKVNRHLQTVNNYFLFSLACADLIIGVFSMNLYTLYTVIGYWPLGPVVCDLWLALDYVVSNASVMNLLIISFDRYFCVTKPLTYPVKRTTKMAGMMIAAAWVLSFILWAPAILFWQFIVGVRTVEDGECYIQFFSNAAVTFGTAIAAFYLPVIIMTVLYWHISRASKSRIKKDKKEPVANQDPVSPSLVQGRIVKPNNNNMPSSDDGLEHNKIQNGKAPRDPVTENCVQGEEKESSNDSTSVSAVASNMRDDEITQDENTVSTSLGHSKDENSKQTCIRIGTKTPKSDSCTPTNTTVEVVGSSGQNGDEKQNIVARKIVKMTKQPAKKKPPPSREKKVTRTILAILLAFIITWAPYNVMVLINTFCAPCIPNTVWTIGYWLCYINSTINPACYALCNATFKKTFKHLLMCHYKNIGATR
Sequence of human Purinergic Receptor P2Y, P2RY1 (gene 5028) (P47900 whole entry, looked up): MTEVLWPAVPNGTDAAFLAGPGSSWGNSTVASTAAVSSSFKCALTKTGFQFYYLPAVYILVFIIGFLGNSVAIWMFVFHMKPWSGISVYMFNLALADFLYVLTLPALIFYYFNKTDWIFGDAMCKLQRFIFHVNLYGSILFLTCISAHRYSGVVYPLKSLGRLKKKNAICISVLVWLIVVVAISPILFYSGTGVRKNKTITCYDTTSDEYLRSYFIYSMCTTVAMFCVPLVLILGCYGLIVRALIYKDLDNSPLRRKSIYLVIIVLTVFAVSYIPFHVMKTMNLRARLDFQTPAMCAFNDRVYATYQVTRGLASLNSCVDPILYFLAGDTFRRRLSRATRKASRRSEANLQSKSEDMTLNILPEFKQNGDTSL
Sequence of mouse Cholecystokinin, CCK2 Receptor (CCKB), Cckbr (gene 12426) (P56481 whole entry, looked up): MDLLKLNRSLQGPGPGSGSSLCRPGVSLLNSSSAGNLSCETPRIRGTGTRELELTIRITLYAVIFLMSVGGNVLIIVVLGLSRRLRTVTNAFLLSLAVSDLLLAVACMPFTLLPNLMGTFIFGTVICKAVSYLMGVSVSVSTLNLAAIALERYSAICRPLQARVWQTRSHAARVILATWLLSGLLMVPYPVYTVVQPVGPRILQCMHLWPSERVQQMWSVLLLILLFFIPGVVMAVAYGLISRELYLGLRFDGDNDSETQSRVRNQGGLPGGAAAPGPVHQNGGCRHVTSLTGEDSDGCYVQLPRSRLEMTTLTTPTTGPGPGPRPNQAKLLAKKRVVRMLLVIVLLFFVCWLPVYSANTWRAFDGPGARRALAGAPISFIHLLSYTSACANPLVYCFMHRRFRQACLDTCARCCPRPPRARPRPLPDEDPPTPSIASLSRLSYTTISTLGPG
Sequence of human Opioid Receptor Delta 1 (Opiate D1), OPRD1 (gene 4985) (P41143 whole entry, looked up): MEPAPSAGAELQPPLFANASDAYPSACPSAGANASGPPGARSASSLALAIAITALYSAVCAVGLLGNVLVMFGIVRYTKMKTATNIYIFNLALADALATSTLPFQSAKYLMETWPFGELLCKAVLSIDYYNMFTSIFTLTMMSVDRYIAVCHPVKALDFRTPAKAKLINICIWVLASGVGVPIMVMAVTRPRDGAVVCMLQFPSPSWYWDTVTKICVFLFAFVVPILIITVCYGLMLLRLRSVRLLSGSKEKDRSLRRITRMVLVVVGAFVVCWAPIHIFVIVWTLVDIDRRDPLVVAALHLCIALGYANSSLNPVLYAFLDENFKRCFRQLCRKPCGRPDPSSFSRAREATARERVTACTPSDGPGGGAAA
Sequence of human Orphanin, Opioid Related Nociceptin Receptor 1 (ORL1), OPRL1 (gene 4987) (P41146 whole entry, looked up): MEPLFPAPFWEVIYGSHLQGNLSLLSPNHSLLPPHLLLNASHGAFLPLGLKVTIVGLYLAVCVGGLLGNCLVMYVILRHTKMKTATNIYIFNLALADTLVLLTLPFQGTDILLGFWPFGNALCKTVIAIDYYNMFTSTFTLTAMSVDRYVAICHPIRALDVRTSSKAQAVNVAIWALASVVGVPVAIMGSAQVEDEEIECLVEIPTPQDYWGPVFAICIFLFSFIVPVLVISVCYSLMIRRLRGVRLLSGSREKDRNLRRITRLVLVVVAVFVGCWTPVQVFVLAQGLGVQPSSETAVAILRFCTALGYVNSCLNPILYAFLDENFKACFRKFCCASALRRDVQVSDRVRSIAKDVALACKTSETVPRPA
Sequence of Neuropeptide Y receptor type 2 (Homo sapiens) (P49146 whole entry, looked up): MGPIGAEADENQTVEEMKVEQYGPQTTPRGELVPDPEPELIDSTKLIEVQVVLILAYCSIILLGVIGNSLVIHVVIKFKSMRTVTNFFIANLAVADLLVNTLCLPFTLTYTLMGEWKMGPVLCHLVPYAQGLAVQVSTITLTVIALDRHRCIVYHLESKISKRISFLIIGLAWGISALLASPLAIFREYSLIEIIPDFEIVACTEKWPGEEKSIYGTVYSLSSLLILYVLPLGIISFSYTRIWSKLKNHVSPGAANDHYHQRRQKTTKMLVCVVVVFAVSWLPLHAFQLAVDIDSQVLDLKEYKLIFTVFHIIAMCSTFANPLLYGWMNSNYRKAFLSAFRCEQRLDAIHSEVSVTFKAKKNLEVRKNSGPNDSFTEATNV
Sequence of Muscarinic acetylcholine receptor M1 (Homo sapiens) (P11229 whole entry, looked up): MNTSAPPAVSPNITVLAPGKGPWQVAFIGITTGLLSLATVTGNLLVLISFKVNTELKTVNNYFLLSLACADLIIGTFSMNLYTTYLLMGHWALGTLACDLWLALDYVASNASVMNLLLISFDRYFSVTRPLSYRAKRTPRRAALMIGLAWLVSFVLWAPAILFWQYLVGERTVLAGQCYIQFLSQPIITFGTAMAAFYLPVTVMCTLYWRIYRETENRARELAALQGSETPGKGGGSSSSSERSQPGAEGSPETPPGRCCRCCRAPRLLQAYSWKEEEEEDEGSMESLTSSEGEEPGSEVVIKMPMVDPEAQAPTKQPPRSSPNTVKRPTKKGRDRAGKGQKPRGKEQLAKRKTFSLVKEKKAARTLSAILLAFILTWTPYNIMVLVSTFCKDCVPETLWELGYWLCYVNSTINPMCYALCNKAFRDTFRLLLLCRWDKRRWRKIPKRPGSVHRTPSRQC

Take `Nc1ccc(Cl)cc1`: in [1], the result was inactive.

As for `OCC1CO1` (stereo not given), the outcome in test [2] was inactive.

As to `Nc1ccc2ccccc2c1`, the outcome in test [2] was inactive.

Regarding `ClC1=C(Cl)C2(Cl)C3C(Cl)C(Cl)CC3C1(Cl)C2(Cl)Cl` (stereo not given), the outcome in test [3] was inactive.

With `CCC(C)(C)c1ccc(O)cc1`, the compound was called inactive in test [4] and in [5]. Besides, in test [2], the concentration at half-maximal activity (AC50) (usually the concentration giving half of the maximal activity seen) is 6.43 µM (active).

On to `CC(C)Nc1ccc(Nc2ccccc2)cc1`, for which the AC50 was 25 µM (active) in test [6], 2.71 µM (active) in test [4] and 20 µM (active) in test [7].

For the compound `Cc1cc(C)c(C(=O)P(=O)(c2ccccc2)c2ccccc2)c(C)c1`, the AC50 in test [7] is 0.367 µM (active).

Regarding `CC1(C)CN=C(NN=C(/C=C/c2ccc(C(F)(F)F)cc2)/C=C/c2ccc(C(F)(F)F)cc2)NC1`, the AC50 in [8] is 19.6 µM (active); in test [9] it was 37.2 µM (active); in [2], 6.5 µM (active).

Take `O=S1(=O)OCC2C(CO1)C1(Cl)C(Cl)=C(Cl)C2(Cl)C1(Cl)Cl` (stereo not given): in [7], the compound was classed as inactive.

With `CC(C)(C)c1ccccc1OP(=O)(Oc1ccccc1)Oc1ccccc1`, the concentration at half-maximal activity (AC50) in test [7] was 17.2 µM (active).

Take `CCOP(=S)(OCC)SCSc1ccc(Cl)cc1`: in [7], the compound was classed as inactive.

For `Cn1[nH]nnc1=S`, the compound was classed as inactive in [7].

Take `O=c1ssc(Cl)c1Cl`: the concentration at half-maximal activity (AC50) was 1.21 µM (active) in test [6] and 0.885 µM (active) in [2]. Also, the compound was classed as inactive in [10].

Turning to `O=[N+]([O-])c1ccccc1`, the outcome in test [11] was inactive.

With `N#Cc1c(-c2ccc(Cl)cc2)[nH]c(C(F)(F)F)c1Br`, the compound was called inactive in [6] and in test [2]. Also, in test [12], the half-maximal activity concentration (AC50) is 4.66 µM (active).

As for `Cc1ccc2c(c1N)C(=O)c1ccccc1C2=O`, the compound was called inactive in test [12].

`CC(=O)c1ccc(-c2ccccc2)cc1`: in test [12], the call was inactive.

For the compound `N#Cc1ccc(O)cc1`, the compound was classed as inactive in [12].

In the case of `C/C(=N\NC(=O)Nc1cc(F)cc(F)c1)c1ncccc1C(=O)O`, the compound was classed as inactive in [12].

As to `Nc1ccc([N+](=O)[O-])cc1Cl`, the call in test [6] was inactive.
